CHO-K1 Ca ag – M1 agonist counterscreen hit in parental CHO-K1 cells; Fluo-8 calcium fluorescence; scaled to maximal ATP response, vehicle zero; activation, % at 3 µM; actives 0.48% (n = 360,000); AID 602248; in the data active means activation above about 15%;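 further: untransfected CHO-K1 host cells lacking M1 receptor as counterscreen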
M1 PAM parental – nonselective activator or artifact in parental CHO-K1 calcium assay; ATP EC20, Fluo-8 calcium fluorescence; 0% at ATP EC20, 100% at ATP max; activation, % at 3 µM; actives 0.02% (n = 360,000);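 active means activation above the run cutoff, the mean activation of all test compounds plus 3 SD, cut at about 40% in these data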;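 further: peak over basal fluorescence ratio in a 140 s read after ATP addition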
CHRM1 antagonist – blocks human M1 muscarinic receptor | inhibition, % at 3 µM | actives 1.3% (n = 360,000) | CHO-K1 hM1, Fluo-8 calcium fluorescence, ACh EC80 antagonist;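 active means percent inhibition above its own plate's cutoff, namely the mean of that plate's compound wells plus 3 SD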;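 further: peak over basal fluorescence ratio during 140 s after agonist addition; 0% = ACh EC80 plus DMSO and 100% = DMSO alone without agonist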
Target sequence (P11229 whole entry, looked up): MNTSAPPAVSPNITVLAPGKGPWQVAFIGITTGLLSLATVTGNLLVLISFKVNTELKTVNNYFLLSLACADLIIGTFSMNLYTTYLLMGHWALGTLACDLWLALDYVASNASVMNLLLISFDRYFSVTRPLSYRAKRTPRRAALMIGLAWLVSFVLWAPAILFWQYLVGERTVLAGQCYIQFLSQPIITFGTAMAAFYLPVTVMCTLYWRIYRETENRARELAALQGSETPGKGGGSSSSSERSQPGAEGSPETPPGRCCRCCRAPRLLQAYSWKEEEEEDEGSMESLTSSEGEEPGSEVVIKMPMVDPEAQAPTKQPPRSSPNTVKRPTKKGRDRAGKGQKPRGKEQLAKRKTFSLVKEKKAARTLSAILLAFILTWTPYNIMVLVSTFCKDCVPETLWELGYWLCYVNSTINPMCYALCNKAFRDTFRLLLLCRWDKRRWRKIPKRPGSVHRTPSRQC
M1 ag – human M1 muscarinic receptor agonism | AID 588814 | actives 0.33% (n = 360,000) | activation, % at 3 µM | CHO-K1 hM1, Fluo-8 calcium fluorescence, agonist mode; 0% DMSO, 100% acetylcholine EC100;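 active means activation above the run's mean compound activation plus 3 SD, cut at about 16% in these data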;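 further: peak over basal fluorescence ratio within a 140 s kinetic read after compound addition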
M1 PAM – potentiates human M1 receptor response to acetylcholine; CHO-K1 hM1, Fluo-8 calcium fluorescence, ACh EC20; 0% = ACh EC20, 100% = maximal ACh; activation, % at 3 µM; AID 588819; actives 0.088% (n = 360,000); in the data active means activation above about 19%, passing the limit was not always enough
CHO-K1 Ca antag – M1 antagonist counterscreen hit in parental CHO-K1 cells; ATP-induced calcium, Fluo-8 fluorescence; inhibition, % at 3 µM; actives 0.6% (n = 360,000); AID 602250;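 active means inhibition above a per-plate cutoff, the plate's mean sample inhibition plus 3 SD, cut at about 24% in these data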;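 further: 0% = DMSO plus EC80 ATP and 100% = DMSO alone without ATP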
Numbers without * were called inactive. Sampled rows, rich in hits. Any-hit rate of the full collection: about 2.4%.

SMILES	CHO-K1 Ca ag	M1 PAM parental	CHRM1 antagonist	M1 ag	M1 PAM	CHO-K1 Ca antag
CCC(=O)c1ccc(OCC(=O)OCC(=O)Nc2cccc(S(=O)(=O)N3CCCC3)c2)cc1	6	4	3	-4	-4	-15
Cc1ccc(Cl)cc1NC(=S)NCCCSC1CCCCC1	5	-3	37*	-4	-15	7
CCN1C(=O)[C@@H]2Cc3c([nH]c4ccccc34)C(c3ccc(OC)cc3)N2C1=S (stereo partly drawn)	6	9	71*	-4	-31	-5
COC(=O)Cc1[nH]nc2c1C(c1ccc(O)c(OC)c1)C(C#N)=C(N)O2 (stereo not drawn)	1	7	-15	-1	5	-9
CCN(CC)c1ccc2c(-c3ccc(S(=O)(=O)O)cc3S(=O)(=O)[O-])c3ccc(=[N+](CC)CC)cc-3oc2c1	41*	-3	29	86*	-18	8
NS(=O)(=O)c1ccc(CCNC(=O)C(=O)c2cn(CC(=O)N3CCCC3)c3ccccc23)cc1	0	5	-6	-3	5	-3
CC(C)(C)c1ccc(-c2cn(-c3ccc(Br)cc3)c3[n+]2CCCS3)cc1	3	13	79*	-10	-28	17
Cc1ccnc2nc(C(=O)OCC(=O)N(Cc3ccccc3)C(C)C)nn12	0	15	-11	-2	11	-17
CN(Cc1ccccc1F)C(=O)CN1c2cccc3cccc(c23)S1(=O)=O	2	1	-1	-1	2	8
CCOC(=O)c1c(C)n(CC(O)CN(C)C)c2cc(Br)c(OC)cc12 (stereo not drawn)	0	11	-14	-7	6	7
Cc1noc(C)c1COC(=O)c1ccc(S(=O)(=O)N2CCCCC2)cc1	2	15	7	-13	0	-2
Cc1occc1-c1nnc(SCC(=O)Nc2nc(C(C)(C)C)cs2)o1	11	-10	51*	-1	-24	30*
CCOCc1c(C(=O)NCC(c2ccco2)N2CCCC2)oc2ccccc12 (stereo not drawn)	0	-20	28*	-9	-18	14
Cn1nc(C(F)(F)F)c(/C=N/OC(=O)c2ccccc2Cl)c1SCc1ccccc1Cl	2	20	33*	-7	-28	-14
COC(=O)C1=C(C)NC(C)=C(C(=O)OC)C1c1ccccc1OCc1c(C)no[n+]1[O-]	0	32	-13	-4	22*	-13
CCOc1ccc(N2CC(C(=O)Nc3c(C)n(C)n(-c4ccccc4)c3=O)CC2=O)cc1 (stereo not drawn)	0	9	-2	-3	5	-12
Cc1cc(C)nc(/N=C(\N)Nc2ccc(C(C)C)cc2)n1	16*	-4	14	3	-14	4
COCCNC(=O)C1(C)CCCN(Cc2ccccc2N(C)C)C1 (stereo not drawn)	1	11	-2	-8	1	-7
COc1ccccc1CN1CCNC(=O)C1CC(=O)N(C)Cc1ccon1 (stereo not drawn)	0	14	-9	-6	10	-20
CCOc1ccc(NCCC(O)c2ccc(F)cc2)cc1 (stereo not drawn)	0	2	8	-4	-4	-10
NC(=O)c1c(-c2ccc(Cl)cc2Cl)csc1NC(=O)Cc1ccccc1	11	9	44*	-7	-25	22
Cc1noc(NS(=O)(=O)c2ccc(NC(=O)C(CC(C)C)N3C(=O)c4ccccc4C3=O)cc2)c1C (stereo not drawn)	0	30	-9	-7	6	-12
CN(Cc1ccccc1)C(=O)CN1C(=O)COc2ccc(S(=O)(=O)N3CCCC3)cc21	0	14	-4	-5	4	-13
CCOC(=O)Nc1ccc2c(c1)N(C(=O)C(C)N1CCCC1)c1ccccc1CC2 (stereo not drawn)	0	4	91*	-12	-35	-6
COc1ccccc1NC(=O)CN1CCN(CC(=O)Nc2ccc(OCc3ccccc3)cc2)CC1	1	-4	16*	0	-12	19
CN1CCCCC1(C)C(=O)NCc1ccc(F)cc1 (stereo not drawn)	0	-12	4	-8	-5	25*
Cc1ccccc1C1(CCN2CCCCC2)CCOC(C)(C)C1 (stereo not drawn)	1	21	52*	-13	-26	-5
Cc1ccc(-c2c[n+](CC(=O)OCc3ccccc3)c3n2CCC3)cc1	0	-1	6	-8	-9	3
